High-throughput results (PubChem)
GLP1R ag = GLP-1 receptor (human) agonism; HEK293 GLP-1R CRE-luciferase, luminescence, 4-6 h; cells express a hypersensitive GLP-1R form; Potency, µM (series often up to 45.6 µM), usual class: activators; 380,000 compounds, 0.007% hits
Target sequence (P43220 whole entry, looked up): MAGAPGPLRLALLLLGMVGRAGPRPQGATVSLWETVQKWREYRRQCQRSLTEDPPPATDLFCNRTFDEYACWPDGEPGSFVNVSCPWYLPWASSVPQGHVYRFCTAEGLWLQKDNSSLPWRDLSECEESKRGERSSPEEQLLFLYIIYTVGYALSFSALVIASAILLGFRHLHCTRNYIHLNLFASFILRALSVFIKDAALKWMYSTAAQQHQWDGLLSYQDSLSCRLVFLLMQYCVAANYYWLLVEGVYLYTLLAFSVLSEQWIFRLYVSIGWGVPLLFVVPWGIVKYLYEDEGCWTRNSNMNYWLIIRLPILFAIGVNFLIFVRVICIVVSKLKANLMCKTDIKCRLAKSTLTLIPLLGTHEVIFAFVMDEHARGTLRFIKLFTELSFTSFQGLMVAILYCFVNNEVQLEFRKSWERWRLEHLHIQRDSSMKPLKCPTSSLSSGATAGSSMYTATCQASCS
HEK293 tox = cytotoxicity in counter-screen for GLP-1R inverse agonists. AID 624418. 410,000 compounds, 0.13% hits. Potency, µM (doses to about 38.3 µM), most hits filed as inhibitors. HEK293 cAMP-luciferase reporter cells, luminescence, 24 h;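 further: loss of luciferase light is scored as toxicity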
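Step one: seed cells (200 cells/uL, DMEM with 10% Nu serum, 1% pen-strep). Step two: 12-hour incubation at 37 deg C. Step three: pin 23 nL compound, incubate 24 hr. Step four: add luciferase reagent, read luminescence 12 min later.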
GLP-1R inv ag = acts as inverse agonist at human GLP-1 receptor; HEK293 GLP-1R CRE-luciferase, luminescence, 24 h; GLP-1R form is constitutively active; Potency, µM (highest dose often 38.3 µM), actives largely listed as inhibitors; 410,000 compounds, 1.6% hits; further: nearly all actives have a fitted effect of over 55% in size
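qHTS in 1536-well format: reporter HEK293 cells expressing constitutive GLP-1R activity in DMEM + 10% Nu serum, 24 hr with compounds at 37 deg C, luminescence read after 12 min with detection reagent.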
KCNH2 WT inh = blocks the wildtype human KCNH2 potassium channel. Q12809. U2OS, BacMam KCNH2, thallium flux FluxOr; stronger effect = lower value. activity change, % at 1.84 µM. 340,000 compounds, 0.37% hits. AID 720551;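 active means maximum activity change below -70%; inconclusive means maximum activity change between -70% and -50%; inactive means maximum activity change above -50%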
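U2OS cells were transduced with wild-type KCNH2 virus (2.03 x 10^8 / mL) for 4 h at room temperature, then cultured overnight at 37 C. Thallium flux was read with FluxOr dye. Rate constants were normalized to DMSO controls.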
GLS inhibitor = glutaminase GLS (human) inhibition; O94925; GLS enzymatic activity, qHTS titration; Potency, µM (titrated, usually from 45.5 µM), actives largely listed as inhibitors; 410,000 compounds, 0.21% hits
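Human kidney-isoform GLS in 45 mM KH2PO4 pH 8.2, 0.02% Tween-20, with compound, started with 1mM L-Glutamine (added stock). Glutamate oxidase/HRP/Amplex red coupled fluorescence read at start and after 30 min at RT.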
KCNH2 3.1 block = inhibitors of human KCNH2 3.1 potassium channel isoform; activity change, % (tested at about 1.8 µM); 340,000 compounds, 0.95% hits; U2OS KCNH2 3.1, thallium flux FluxOr; stronger effect = lower value;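 active means maximum activity change below -70%; inconclusive means maximum activity change from -70% to -50%; inactive means maximum activity change above -50%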;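 further: thallium influx rate constant from kinetic fluorescence after stimulation buffer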
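Steps: virus added to U2OS suspension (4 h, RT, dark); medium with 10% FBS added, cells plated, 37 C overnight; FluxOr/Red40 loading buffer 45 min RT; stimulation buffer, 2 min kinetic read; rate constant normalized.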
A number is an active result; - = inactive; ? = inconclusive; . = no result given; [ ] = another dose, or the depositor's remark. Only some compounds are listed: those with a hit (about 2.8% of all), similar ones and a draw of the others. Unless noted, the call rests on the fitted dose curve; in most records, active means well fitted curve in the direction sought with a large enough effect; inconclusive means small, poorly fitted or top-dose-only effect, or another doubt; inactive means no such curve, though single readings can be large; an effect the other way counts as inactive or inconclusive.

SMILES	GLP1R ag	HEK293 tox	GLP-1R inv ag	KCNH2 WT inh	GLS inhibitor	KCNH2 3.1 block
Cc1ccc(-n2c(Cl)c(Cl)nc(Cl)c2=O)cc1	-	2.82µM	?	-	-	-
CCOc1ccc(CN(C)CC(=O)NCc2ccc(F)cc2)cc1	-	-	?	?	-	-103
CCCn1cc(S(=O)(=O)c2ccccc2)c(=O)c2cc(F)c(N3CCCCCC3)cc21	.	-	?	.	-	.
CCOC(=O)c1cc(-c2ccc(OC)c(S(=O)(=O)NC3CCCCC3)c2)on1	.	-	-	.	-	.
O=C(NN1CCOCC1)c1ccc(F)cc1	-	-	-	-	-	-
COc1ccc(/C=C2\CCn3c2nc2cc(C(=O)O)ccc2c3=O)cc1O	-	-	-	-	6.3µM	-
CC(=O)c1ccc(NC(=O)C2CC(c3ccc(F)cc3)=NO2)cc1 (centres undefined)	-	-	-	-	-	-97
O=C(NCc1ccccc1)c1nncc(-c2ccccc2)n1	-	-	-	-	-	-
O=C(NCCC1=CCCCC1)c1cc(COc2ccc(F)cc2Cl)on1	-	-	5.01µM	-	-	-
COc1ccc(NC(=O)Cn2c(-c3ccccc3)cn(-c3ccc(C)cc3)c2=O)cc1	-	-	10µM	-	-	-
Cc1c(C#N)c(NC(=O)CCl)n(Cc2cccs2)c1C	-	?	5.6µM	-	-	-
O=[N+]([O-])c1cc2ncccc2c2ncccc12	-	?	3.2µM	-	-	-
S=C1NCN(C2CCCCC2)CN1c1ccccc1	-	-	-	-	-	-96
Cc1ccc(S(=O)(=O)Oc2ccccc2-c2ccccc2)cc1	-	-	2.5µM	-	-	-
CCc1ccc2[nH]c(=O)c(CN(CCN(C)C)C(=O)Nc3ccccc3)cc2c1	-	-	8.91µM	-	-	-
O=C(c1ccc(Cl)cc1)N1CCN(CCOc2ccccc2)CC1	-	-	11µM	-	-	-
Cc1ccccc1-n1nnnc1Sc1nnnn1-c1ccccc1	-	?	?	-	-	-
Cc1ccc(-c2csc(NC(=O)c3cccc(S(=O)(=O)N4CCN(C)CC4)c3)n2)cc1	-	-	-	-	-	-79
Cn1nc(-c2ccccc2)c(C(=O)Nc2ccc(C(F)(F)F)cc2)c1Cl	-	-	-	-	?	-73
CCN(CC#CCC(O)(c1ccccc1)C1CCCC1)C(C)C (centres undefined)	-	-	11.2µM	-	-	-
COc1ccc(OCCN2CCN(C(=O)c3ccc(OC)cc3)CC2)cc1	-	-	-	-	-	-
CC(C)(C)C(=O)NNC(=O)c1cc(C(C)(C)C)nn1Cc1ccccc1	-	-	?	-	-	-
COc1ccc(C(C(=O)NC2CCCC2)N(C(=O)c2ccoc2C)c2ccccc2)cc1 (centres undefined)	-	-	?	.	-	-
O=S(=O)(Nc1nccs1)c1ccc(NS(=O)(=O)c2c(F)cc(F)c(Cl)c2F)cc1	-	-	-	-105	-	-
CC1CCc2sc(C(=O)NC3CCN(Cc4ccccc4)CC3)cc2C1 (centres undefined)	-	?	?	-	-	?
SMILES	GLP1R ag	HEK293 tox	GLP-1R inv ag	KCNH2 WT inh	GLS inhibitor	KCNH2 3.1 block
COc1ccc(/C=N/NC(=O)c2ccc(CN3c4cccc5cccc(c45)S3(=O)=O)cc2)cc1	-	-	-	-	-	-
Cc1ccccc1C(=O)Nc1nnc(SCc2cc(=O)c3c(C)ccc(C)c3[nH]2)s1	.	-	-	.	-	.
Cc1ccccc1-c1nnn(CC(=O)Nc2sc3c(c2C#N)CCC(C(C)(C)C)C3)n1 (centres undefined)	-	-	-	.	-	.
O=C(CN1C2=NCCCN2c2ccccc21)c1ccc([N+](=O)[O-])cc1	-	-	-	-	-	-74
Cc1ccc(S(=O)(=O)Oc2ccccc2)cc1	-	-	?	-	-	-
COc1ccccc1Nc1nc(N)nc(CN2CCN(c3ccccc3F)CC2)n1	-	-	?	-	-	-
CSC(=S)N/N=C/c1ccc(Br)cc1	-	11.2µM	?	-	-	-
Cc1noc(C)c1COC(=O)CCOc1ccccc1	-	-	-	-	-	-
O=S(=O)(c1ccccc1)N1CCN(C(c2ccccc2)c2ccc(OC(F)(F)F)cc2)CC1 (centres undefined)	-	-	10µM	-	-	-
Cc1ccc(Nc2cc(C)nc(-c3ccccc3O)n2)cc1	-	-	?	-	-	-
COCCN(Cc1ccccc1)C(=O)c1cccc(S(=O)(=O)N2CCN(c3ccc(F)cc3)CC2)c1	-	-	?	-	-	-
Cn1cc(S(=O)(=O)N2CCOCC2)cc1C(=O)O	-	-	-	-	-	-
Cc1ccc(Nc2nc(N)nc(CCl)n2)c(C)c1	-	-	4.47µM	-	-	-
Cc1c(Cl)cccc1NC(=O)CCn1c(=O)c2cccn2c2ccccc21	.	-	-	.	-	.
CN(C)c1ccc(NC(=S)c2ccccn2)cc1	-	-	5.6µM	-	-	-
Clc1ccc(/C(Cc2nc3ccccc3[nH]2)=N\Nc2ccccc2)cc1	-	-	?	-	-	-102
CCc1ccc(N(C(=O)c2ccoc2C)C(C(=O)NC2CCCC2)c2ccc(OC)cc2)cc1 (centres undefined)	-	?	10µM	-	-	-
COc1ccc(Nc2nc(N)nc(CSc3nc4ccccc4s3)n2)cc1	.	-	-	.	-	.
CC(=O)c1cccc(NC(c2ccc(F)cc2)c2nnc(-c3ccccc3)o2)c1 (centres undefined)	-	-	?	.	-	.
C(=N\Nc1nc(-c2ccccc2)cs1)/c1cccnc1	-	-	-	-	-	-
Cc1ccc(S(=O)(=O)NCC(=O)N(CC(=O)NCC2CCCO2)Cc2ccccc2Cl)cc1 (centres undefined)	-	-	-	-233	-	-
COc1ccc(C[C@H]2CN3C(=NC[C@@H]3Cc3ccc(O)cc3)N2C[C@H](C)NC(=O)CCC2CCCCC2)cc1	-	-	-	-	-	-
COc1ccc(NC(=O)c2cc(C3CCCCN3C(=O)c3ccc(Cl)cc3)on2)c(C)c1 (centres undefined)	-	-	?	.	-	.
